# Measured values as given in PubChem BioAssay (EPA / NIEHS).
# Records with an inconclusive call do not appear. The source made the active and inactive calls. How the source made its calls, unless noted: active means hit-call score of the fitted dose curve at least 0.9, where 1 is the maximum; inactive means score below 0.9.
# Assays:
# [1] = BSK_SAg_PBMCCytotoxicity: PBMC Cytotoxicity Assessment in the BioMAP Diversity Plus: SAg Assay (AID 2283093); details: primary human HUVEC with PBMC;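 further: PBMC viability measured as Alamar Blue reduction fluorescence at 546/580 nm; fitted both ways against DMSO so a hit may be loss or gain of signal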;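 on AC50: PBMC superantigen activated with SEB plus TSST-1 one hour after compound addition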
# Procedure, shortened: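 Alamar Blue reduction (6 h, 546/580 nm) reports PBMC cytotoxicity after 90 h superantigen activation (SEB, TSST-1; 20 ng/mL final each) with 1 h compound pre-treatment. Gain or loss of signal fitted versus DMSO.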
# [2] = read-out: Interleukin-8 (IL8), CXCL8 (gene 3576); assay: BSK_SAg_IL8: BioMAP Diversity Plus: SAg Assay for Interleukin-8 (IL8) Biomarker Activity (AID 2283094); details: primary human HUVEC with PBMC; actives raise or lower the signal
# Procedure, shortened: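 Chemicals were dosed onto a human endothelial–PBMC co-culture, and IL-8 was quantified by ELISA after 24 h. Both increases and decreases were fitted relative to DMSO.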
# [3] = BSK_SAg_Proliferation: Cell Proliferation Assessment in the BioMAP Diversity Plus: SAg Assay (AID 2283095); details: primary human HUVEC with PBMC;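 further: relative cell number as total protein by SRB absorbance in sub-confluent culture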
# Procedure, shortened: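 Absorbance of sulforhodamine B at 560 nm reports total protein in a human vascular endothelial/PBMC co-culture after 96 h chemical exposure. Gain or loss of signal is fitted in both directions against DMSO.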
# [4] = BSK_SAg_SRB: Viability Assessment in the BioMAP Diversity Plus: SAg Assay (AID 2283096); details: primary human HUVEC with PBMC;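 further: cells read one day after compound addition; hits may be either gain or loss of signal compared with DMSO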
# Procedure, shortened: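 This overt-cytotoxicity endpoint quantifies protein in human endothelial/PBMC co-cultures at 24 h using SRB absorbance (560 nm) after trichloroacetic acid fixation. Values reflect signal change from the DMSO negative control, fitted bidirectionally.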
# [5] = target: human CYP2A6, CYP2A6 (gene 1548) (UniProt P11509); assay: NVS_ADME_hCYP2A6: NovaScreen (NVS) CYP450-related Enzyme Activity (ADME) Assay for human CYP2A6 (AID 2283099; active means hit-call score of the fitted dose curve at least 0.9, where 1 is the maximum)
# Procedure, shortened: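 Fluorescent substrate turnover by recombinant CYP2A6 (insect cell source), 0.5 h read. Screen: 10 uM, duplicate; threshold hits (e.g. 30% inhibition) → singleton concentration-response, top 20 uM. Positive and negative controls on every plate.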
# [6] = target: human CYP2B6, CYP2B6 (gene 1555) (UniProt P20813); assay: NVS_ADME_hCYP2B6: NovaScreen (NVS) CYP450-related Enzyme Activity (ADME) Assay for human CYP2B6 (AID 2283101; active means hit-call score of the fitted dose curve at least 0.9, where 1 is the maximum)
# Procedure, shortened: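 Compounds were first screened in duplicate at 10 uM against recombinant enzyme, with the fluorescent product measured after 1 hour. Active compounds were retested over a concentration series. Loss of fluorescence versus acetonitrile control was scored as reduced enzyme activity.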
# [7] = target: Cytochrome P450 2C19 (Homo sapiens) (UniProt P33261); assay: NVS_ADME_hCYP2C19: NovaScreen (NVS) CYP450-related Enzyme Activity (ADME) Assay for human CYP2C19 (AID 2283113; active means hit-call score of the fitted dose curve at least 0.9, where 1 is the maximum;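 further: potency for inhibition seen as loss of fluorescent signal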)
# Procedure, shortened: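 Fluorescence intensity was measured 1 hour after chemicals were added to insect-cell-derived recombinant CYP2C19 with fluorogenic substrate. Decreased signal versus acetonitrile control was taken as reduced enzyme activity; initial testing used 10 uM in duplicate.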
# [8] = target: human CYP1A2, CYP1A2 (gene 1544) (UniProt P05177); assay: NVS_ADME_hCYP1A2: NovaScreen (NVS) CYP450-related Enzyme Activity (ADME) Assay for human CYP1A2 (AID 2283102; active means hit-call score of the fitted dose curve at least 0.9, where 1 is the maximum;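 further: potency for inhibition since loss of fluorescence marks reduced CYP1A2 activity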)
# Procedure, shortened: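 rec. hCYP1A2 (insect cells), cell-free; fluorogenic substrate; 0.5 h; FI read. Baseline = acetonitrile; signal loss = inhibition. 10 uM duplicate primary → conc. series for actives.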
# [9] = target: human CYP2D6, CYP2D6 (gene 1565) (UniProt P10635); assay: NVS_ADME_hCYP2D6: NovaScreen (NVS) CYP450-related Enzyme Activity (ADME) Assay for human CYP2D6 (AID 2283107; active means hit-call score of the fitted dose curve at least 0.9, where 1 is the maximum)
# Procedure, shortened: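 Insect-cell recombinant enzyme + fluorogenic substrate, cell-free; 1 h incubation; fluorescence intensity readout. Acetonitrile = neg. ctrl/baseline. Single-point 10 uM, duplicate; follow-up concentration series.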
# [10] = target: Cytochrome P450 3A4 (Homo sapiens) (UniProt P08684); assay: NVS_ADME_hCYP3A4: NovaScreen (NVS) CYP450-related Enzyme Activity (ADME) Assay for human CYP3A4 (AID 2283110; active means hit-call score of the fitted dose curve at least 0.9, where 1 is the maximum)
# Procedure, shortened: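 Activity is derived from decreased fluorescence intensity relative to acetonitrile, measured 0.33 hour after dosing insect-cell-expressed CYP3A4 in a cell-free format. Screening used 10 uM in duplicate before concentration-response follow-up.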
# [11] = target: human Caspase 5 (CASP5), CASP5 (gene 838) (UniProt P51878); assay: NVS_ENZ_hCASP5: NovaScreen (NVS) Enzymatic Assay for human Caspase 5 (CASP5) (AID 2283137; active means hit-call score of the fitted dose curve at least 0.9, where 1 is the maximum)
# Procedure, shortened: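 Chemicals were first tested in duplicate at 25 uM against recombinant caspase 5 from E. coli. Activity was read by fluorescence intensity 2 hours after dosing. Those passing a preset inhibition threshold were retested in singleton concentration-response up to 50 uM.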
# [12] = target: human Caspase 4 (CASP4), CASP4 (gene 837) (UniProt P49662); assay: NVS_ENZ_hCASP4: NovaScreen (NVS) Enzymatic Assay for human Caspase 4 (CASP4) (AID 2283143; active means hit-call score of the fitted dose curve at least 0.9, where 1 is the maximum)
# Procedure, shortened: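 Compounds were first tested in duplicate at 25 uM, and hits were titrated singly to a 50 uM maximum. Recombinant protease from E. coli was read by fluorescence 2 h post-dose, and activity loss was fitted against the DMSO baseline.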
# [13] = target: human CYP19A1, CYP19A1 (gene 1588) (UniProt P11511); assay: NVS_ADME_hCYP19A1: NovaScreen (NVS) CYP450-related Enzyme Activity (ADME) Assay for human CYP19A1 (AID 2283098; active means hit-call score of the fitted dose curve at least 0.9, where 1 is the maximum;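 further: potency for inhibitors seen as loss of fluorescent enzyme signal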)
# Procedure, shortened: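 Compounds were first screened at 10 uM in duplicate against purified enzyme, with a fluorogenic substrate and fluorescence intensity detection after 0.5 h. Inhibition appears as reduced signal against acetonitrile control.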
# [14] = target: human Colony Stimulating Factor 1 Receptor (CSF1R), CSF1R (gene 1436) (UniProt P07333); assay: NVS_ENZ_hCSF1R: NovaScreen (NVS) Enzymatic Assay for human Colony Stimulating Factor 1 Receptor (CSF1R) (AID 2283150; active means hit-call score of the fitted dose curve at least 0.9, where 1 is the maximum)
# Procedure, shortened: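 Compounds screened in duplicate at 25 uM, then concentration-response (top 50 uM) for those passing threshold such as 30% inhibition; recombinant CSF1R activity measured 1 h post-dosing via fluorescent substrate/product mobility-shift separation, loss of signal versus DMSO.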
# Cytochrome P450 3A4 (Homo sapiens), sequence (P08684 whole entry, looked up): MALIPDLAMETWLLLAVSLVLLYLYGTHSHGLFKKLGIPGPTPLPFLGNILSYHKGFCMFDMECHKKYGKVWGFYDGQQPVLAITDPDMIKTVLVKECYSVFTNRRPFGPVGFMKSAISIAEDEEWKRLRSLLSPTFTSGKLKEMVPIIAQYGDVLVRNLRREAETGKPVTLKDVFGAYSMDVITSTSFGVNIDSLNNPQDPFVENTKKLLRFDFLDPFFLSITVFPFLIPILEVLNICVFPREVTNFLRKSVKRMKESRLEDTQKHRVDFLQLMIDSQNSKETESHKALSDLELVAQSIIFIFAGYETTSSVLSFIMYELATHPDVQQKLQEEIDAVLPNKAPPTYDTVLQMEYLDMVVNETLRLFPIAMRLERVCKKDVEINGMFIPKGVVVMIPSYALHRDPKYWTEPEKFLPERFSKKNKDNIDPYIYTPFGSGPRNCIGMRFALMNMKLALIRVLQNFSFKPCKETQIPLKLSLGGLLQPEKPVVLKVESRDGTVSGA
# human CYP2B6, CYP2B6 (gene 1555), sequence (P20813 whole entry, looked up): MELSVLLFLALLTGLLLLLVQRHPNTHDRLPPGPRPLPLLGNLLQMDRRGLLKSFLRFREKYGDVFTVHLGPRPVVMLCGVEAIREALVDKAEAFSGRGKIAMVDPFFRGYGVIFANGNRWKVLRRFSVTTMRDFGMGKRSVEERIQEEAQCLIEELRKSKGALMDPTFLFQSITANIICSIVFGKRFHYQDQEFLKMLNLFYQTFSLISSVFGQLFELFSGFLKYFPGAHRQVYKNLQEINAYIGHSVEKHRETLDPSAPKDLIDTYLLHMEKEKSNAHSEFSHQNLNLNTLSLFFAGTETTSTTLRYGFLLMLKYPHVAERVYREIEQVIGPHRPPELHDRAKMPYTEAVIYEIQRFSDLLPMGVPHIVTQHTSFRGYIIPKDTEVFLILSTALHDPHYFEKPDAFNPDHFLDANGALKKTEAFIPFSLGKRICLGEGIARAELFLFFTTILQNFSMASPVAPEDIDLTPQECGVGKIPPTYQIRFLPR
# human CYP1A2, CYP1A2 (gene 1544), sequence (P05177 whole entry, looked up): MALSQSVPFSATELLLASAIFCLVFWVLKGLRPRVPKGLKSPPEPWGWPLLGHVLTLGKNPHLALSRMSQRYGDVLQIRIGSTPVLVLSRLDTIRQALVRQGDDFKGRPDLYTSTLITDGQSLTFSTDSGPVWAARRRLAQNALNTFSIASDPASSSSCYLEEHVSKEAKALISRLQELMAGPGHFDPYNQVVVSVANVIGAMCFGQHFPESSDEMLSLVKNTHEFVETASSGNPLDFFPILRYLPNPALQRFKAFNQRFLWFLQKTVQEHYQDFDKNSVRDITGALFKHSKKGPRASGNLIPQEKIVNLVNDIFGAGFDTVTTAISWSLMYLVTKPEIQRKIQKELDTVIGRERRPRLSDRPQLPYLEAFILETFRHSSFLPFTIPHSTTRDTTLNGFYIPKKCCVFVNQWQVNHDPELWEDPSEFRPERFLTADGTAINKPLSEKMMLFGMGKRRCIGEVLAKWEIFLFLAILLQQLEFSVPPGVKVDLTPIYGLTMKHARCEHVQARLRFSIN
# human Caspase 4 (CASP4), CASP4 (gene 837), sequence (P49662 whole entry, looked up): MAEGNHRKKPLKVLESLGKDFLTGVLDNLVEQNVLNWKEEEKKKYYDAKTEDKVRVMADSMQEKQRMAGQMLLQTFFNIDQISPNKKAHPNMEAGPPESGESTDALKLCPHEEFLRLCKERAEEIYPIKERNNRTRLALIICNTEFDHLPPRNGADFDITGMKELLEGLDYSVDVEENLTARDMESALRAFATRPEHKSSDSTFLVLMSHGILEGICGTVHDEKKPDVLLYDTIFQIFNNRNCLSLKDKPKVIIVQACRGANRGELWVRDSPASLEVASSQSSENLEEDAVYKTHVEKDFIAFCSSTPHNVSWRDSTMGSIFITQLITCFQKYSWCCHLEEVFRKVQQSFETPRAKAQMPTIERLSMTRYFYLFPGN
# human CYP19A1, CYP19A1 (gene 1588), sequence (P11511 whole entry, looked up): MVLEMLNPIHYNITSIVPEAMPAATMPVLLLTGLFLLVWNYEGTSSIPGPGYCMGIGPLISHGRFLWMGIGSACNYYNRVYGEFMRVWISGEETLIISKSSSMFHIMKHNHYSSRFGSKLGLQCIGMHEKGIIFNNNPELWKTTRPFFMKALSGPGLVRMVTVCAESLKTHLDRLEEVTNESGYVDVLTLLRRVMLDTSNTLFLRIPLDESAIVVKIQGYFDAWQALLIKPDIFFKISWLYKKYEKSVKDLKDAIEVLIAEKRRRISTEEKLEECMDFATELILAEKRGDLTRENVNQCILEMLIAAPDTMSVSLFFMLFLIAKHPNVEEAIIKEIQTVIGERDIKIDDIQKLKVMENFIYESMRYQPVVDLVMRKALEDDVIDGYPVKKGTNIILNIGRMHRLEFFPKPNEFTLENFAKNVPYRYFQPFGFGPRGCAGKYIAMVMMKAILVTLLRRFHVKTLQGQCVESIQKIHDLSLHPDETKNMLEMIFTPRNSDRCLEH
# human Caspase 5 (CASP5), CASP5 (gene 838), sequence (P51878 whole entry, looked up): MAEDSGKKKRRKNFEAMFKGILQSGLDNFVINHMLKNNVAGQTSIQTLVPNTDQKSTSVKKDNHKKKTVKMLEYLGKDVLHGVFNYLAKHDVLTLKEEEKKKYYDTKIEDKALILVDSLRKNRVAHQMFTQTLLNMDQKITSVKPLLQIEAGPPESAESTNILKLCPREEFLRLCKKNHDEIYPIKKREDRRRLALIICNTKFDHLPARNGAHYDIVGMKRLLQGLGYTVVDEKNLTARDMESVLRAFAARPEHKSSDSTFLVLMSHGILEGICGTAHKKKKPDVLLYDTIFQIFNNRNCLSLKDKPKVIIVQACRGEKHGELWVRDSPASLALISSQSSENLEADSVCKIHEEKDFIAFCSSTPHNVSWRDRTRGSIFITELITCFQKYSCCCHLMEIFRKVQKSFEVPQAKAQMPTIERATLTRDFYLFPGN
# human CYP2A6, CYP2A6 (gene 1548), sequence (P11509 whole entry, looked up): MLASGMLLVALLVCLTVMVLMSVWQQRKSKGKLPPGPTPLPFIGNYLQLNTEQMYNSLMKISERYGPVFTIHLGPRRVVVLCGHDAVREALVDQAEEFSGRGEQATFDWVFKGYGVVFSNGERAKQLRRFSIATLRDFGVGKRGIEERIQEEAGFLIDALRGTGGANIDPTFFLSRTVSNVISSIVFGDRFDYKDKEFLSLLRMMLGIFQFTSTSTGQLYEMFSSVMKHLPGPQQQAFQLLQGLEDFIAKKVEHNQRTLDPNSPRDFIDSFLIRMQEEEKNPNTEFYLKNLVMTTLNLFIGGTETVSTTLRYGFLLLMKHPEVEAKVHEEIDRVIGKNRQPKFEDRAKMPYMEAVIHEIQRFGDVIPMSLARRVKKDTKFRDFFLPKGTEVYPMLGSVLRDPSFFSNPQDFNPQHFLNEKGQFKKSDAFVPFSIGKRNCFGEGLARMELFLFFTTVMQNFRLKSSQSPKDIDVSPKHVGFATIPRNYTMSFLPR
# human CYP2D6, CYP2D6 (gene 1565), sequence (P10635 whole entry, looked up): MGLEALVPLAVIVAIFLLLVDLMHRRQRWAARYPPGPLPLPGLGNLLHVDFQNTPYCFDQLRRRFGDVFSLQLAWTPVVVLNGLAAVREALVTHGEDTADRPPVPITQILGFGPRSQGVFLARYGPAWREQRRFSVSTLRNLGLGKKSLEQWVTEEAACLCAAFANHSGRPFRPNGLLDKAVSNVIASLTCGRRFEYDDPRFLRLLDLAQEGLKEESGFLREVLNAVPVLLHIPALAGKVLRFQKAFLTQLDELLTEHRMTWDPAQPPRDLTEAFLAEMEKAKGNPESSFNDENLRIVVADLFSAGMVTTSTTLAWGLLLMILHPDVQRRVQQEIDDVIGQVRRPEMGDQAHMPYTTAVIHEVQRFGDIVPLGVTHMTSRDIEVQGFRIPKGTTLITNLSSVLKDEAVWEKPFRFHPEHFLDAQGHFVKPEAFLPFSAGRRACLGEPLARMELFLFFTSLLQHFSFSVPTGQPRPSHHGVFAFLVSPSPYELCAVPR
# human Colony Stimulating Factor 1 Receptor (CSF1R), CSF1R (gene 1436), sequence (P07333 whole entry, looked up): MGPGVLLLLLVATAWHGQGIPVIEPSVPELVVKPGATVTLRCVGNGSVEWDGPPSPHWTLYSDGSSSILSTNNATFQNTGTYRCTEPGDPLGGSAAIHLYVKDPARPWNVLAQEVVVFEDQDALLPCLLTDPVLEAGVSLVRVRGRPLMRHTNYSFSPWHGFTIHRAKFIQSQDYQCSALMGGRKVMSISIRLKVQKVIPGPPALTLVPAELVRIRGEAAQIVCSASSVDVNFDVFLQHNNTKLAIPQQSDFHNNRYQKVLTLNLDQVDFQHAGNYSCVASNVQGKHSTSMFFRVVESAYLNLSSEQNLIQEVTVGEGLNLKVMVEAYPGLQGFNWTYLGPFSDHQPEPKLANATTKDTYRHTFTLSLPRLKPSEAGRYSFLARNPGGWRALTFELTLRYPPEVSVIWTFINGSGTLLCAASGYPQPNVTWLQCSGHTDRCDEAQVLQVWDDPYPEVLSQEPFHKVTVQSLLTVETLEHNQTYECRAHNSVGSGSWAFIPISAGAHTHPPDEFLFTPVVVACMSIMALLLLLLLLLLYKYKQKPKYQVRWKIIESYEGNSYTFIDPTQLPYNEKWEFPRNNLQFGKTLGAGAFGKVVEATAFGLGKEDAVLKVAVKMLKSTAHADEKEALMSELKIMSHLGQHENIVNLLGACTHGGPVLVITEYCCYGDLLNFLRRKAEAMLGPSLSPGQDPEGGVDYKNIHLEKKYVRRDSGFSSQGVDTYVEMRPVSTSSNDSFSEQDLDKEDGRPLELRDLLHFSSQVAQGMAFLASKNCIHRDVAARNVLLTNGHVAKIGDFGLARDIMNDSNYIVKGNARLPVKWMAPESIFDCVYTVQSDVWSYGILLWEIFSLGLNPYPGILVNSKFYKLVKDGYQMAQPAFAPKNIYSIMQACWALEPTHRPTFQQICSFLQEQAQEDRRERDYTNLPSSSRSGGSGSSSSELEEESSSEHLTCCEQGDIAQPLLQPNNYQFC
smiles,measurement,setting,value
CN(C)c1ccc(Cc2ccc(N(C)C)cc2)cc1,outcome,[1],inactive
same,outcome,[2],inactive
same,AC50,[3],30.9 µM (active)
same,outcome,[4],inactive
same,outcome,[5],inactive
same,AC50,[6],1.02 µM (active)
same,AC50,[7],0.727 µM (active)
COC(=O)c1c(Cl)c(Cl)c(C(=O)OC)c(Cl)c1Cl,outcome,[1],inactive
same,outcome,[2],inactive
same,outcome,[3],inactive
same,outcome,[4],inactive
same,AC50,[8],8.47 µM (active)
CC(C)(O)c1coc(S(=O)(=O)NC(=O)Nc2c3c(cc4c2CCC4)CCC3)c1,outcome,[1],inactive
same,outcome,[2],inactive
same,outcome,[3],inactive
same,outcome,[4],inactive
same,AC50,[6],6.39 µM (active)
same,AC50,[8],16 µM (active)
same,AC50,[7],10 µM (active)
O=C(NS(=O)(=O)/C=C/c1ccccc1)c1ccc(F)cc1Cl,outcome,[1],inactive
same,outcome,[2],inactive
same,AC50,[3],8.5 µM (active)
same,outcome,[4],inactive
CC(C)=CCC/C(C)=C/CO,outcome,[1],inactive
same,outcome,[2],inactive
same,outcome,[3],inactive
same,outcome,[4],inactive
CCCN(C1CCN(C(=O)C2CCNCC2)CC1)[C@@H]1CCc2ccc(OC)cc2C1,outcome,[1],inactive
same,outcome,[2],inactive
same,outcome,[3],inactive
same,outcome,[4],inactive
CC(=O)OC[C@H]1O[C@@](COC(C)=O)(O[C@H]2O[C@H](COC(C)=O)[C@@H](OC(C)=O)[C@H](OC(C)=O)[C@H]2OC(C)=O)[C@@H](OC(C)=O)[C@@H]1OC(C)=O,outcome,[1],inactive
same,outcome,[2],inactive
same,outcome,[3],inactive
same,outcome,[4],inactive
Nc1ccc(Nc2ccccc2)cc1,AC50,[1],5.36 µM (active)
same,AC50,[2],8.78 µM (active)
same,AC50,[3],14 µM (active)
same,outcome,[4],inactive
same,AC50,[6],4.35 µM (active)
same,AC50,[8],15.1 µM (active)
same,AC50,[9],13.8 µM (active)
same,AC50,[10],7.5 µM (active)
same,AC50,[7],6.51 µM (active)
same,outcome,[11],inactive
same,outcome,[12],inactive
CCOC(=O)c1ccc(C2CCC(NC[C@H](O)COc3ccc(O)c(NS(C)(=O)=O)c3)CC2)cc1 (some centres not stated),AC50,[1],20.6 µM (active)
same,AC50,[2],28.8 µM (active)
same,AC50,[3],14.4 µM (active)
same,AC50,[4],26.3 µM (active)
same,AC50,[13],0.513 µM (active)
same,outcome,[6],inactive
same,outcome,[10],inactive
same,AC50,[7],1.74 µM (active)
Oc1ccc2c(c1)-c1ccccc1C2,outcome,[1],inactive
same,outcome,[2],inactive
same,outcome,[3],inactive
same,AC50,[4],20 µM (active)
same,AC50,[8],0.691 µM (active)
same,outcome,[10],inactive
same,AC50,[7],5.99 µM (active)
same,AC50,[11],36.1 µM (active)
CN(C)c1ccc(N=NS(=O)(=O)O)cc1,outcome,[1],inactive
same,outcome,[2],inactive
same,AC50,[3],19 µM (active)
same,outcome,[4],inactive
same,AC50,[13],12 µM (active)
same,outcome,[12],inactive
same,outcome,[14],inactive
Cn1c(=O)c2c(ncn2C)n(C)c1=O,outcome,[1],inactive
same,outcome,[2],inactive
same,outcome,[3],inactive
same,outcome,[4],inactive
CC(C)=CCC/C(C)=C\CO,outcome,[1],inactive
same,outcome,[2],inactive
same,outcome,[3],inactive
same,outcome,[4],inactive
